Results: PubChem BioAssay
Several values for one entry are separate records, joined by “and”; a condition that tells them apart may be missing. Equal entries are not always repeated. For some of these results: Potency and affinity values are given separately. Activity calls are given as the source filed them. Unless noted, how the calls were made is not given here.

Legend:
[1] = liver-stage malaria parasite load reduction – cell-based, known kinase inhibitor set, luminescence, hepatoma host viability (AID 624392); settings: Plasmodium liver stage in hepatoma cells, luciferase luminescence, concentration not given here; liver cell % of control: measured here: host liver cell viability; parasite % of control: stronger effect = lower value;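 further: infected cells incubated roughly two days before readout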
[2] = altered dexamethasone sensitivity, NF-kB reporter, cell-based, luciferase, IL-1B stimulus (AID 624486); settings: IL-1B + dexamethasone, luminescence; percent of negative control (+Dex): actives lie on both sides, concentration not given here; z-score: measured here: IL-1B alone, no Dex;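 on percent of negative control (+Dex): 100% = mean signal of vehicle control wells on the plate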
[3] = target: Cellular tumor antigen p53 (Homo sapiens) (UniProt P04637); assay: GFP-p53 level modulators in HPV16+ cells – imaging, known kinase inhibitor set, EGFP/DsRed ratio (AID 1053116); settings: GFP-p53 stability, stronger effect = higher value; EGFP object count: measured here: GFP-p53 positive objects count;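 further: cells exposed to compounds for 24 h at 37 °C before reading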
Chain of Cellular tumor antigen p53 (Homo sapiens) (P04637 whole entry, looked up): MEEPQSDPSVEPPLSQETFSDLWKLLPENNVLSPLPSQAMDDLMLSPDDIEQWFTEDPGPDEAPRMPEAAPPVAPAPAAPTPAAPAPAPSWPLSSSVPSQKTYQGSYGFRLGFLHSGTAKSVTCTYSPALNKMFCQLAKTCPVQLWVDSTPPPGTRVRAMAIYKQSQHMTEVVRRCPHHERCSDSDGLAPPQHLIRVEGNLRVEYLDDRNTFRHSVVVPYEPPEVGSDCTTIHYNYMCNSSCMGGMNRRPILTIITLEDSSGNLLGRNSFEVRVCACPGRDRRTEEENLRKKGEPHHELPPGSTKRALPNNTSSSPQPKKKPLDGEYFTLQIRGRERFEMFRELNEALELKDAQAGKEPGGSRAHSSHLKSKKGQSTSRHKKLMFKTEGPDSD

[4] = inducers of IRF3 signaling, differentiated THP-1 – cell-based, PMA-stimulated THP-1, luminescence (AID 1053176); settings: PMA-differentiated THP-1, IRF3 reporter luminescence; stronger effect = higher value
[5] = antimalarial activity against Dd2 strain (AID 2302;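 active means growth inhibition above 50% at the single 2 µM test dose, taken to imply half-maximal potency below 2 µM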;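 further: 0% = DMSO untreated growth and 100% = chloroquine plus artemisinin killed control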); settings: P. falciparum Dd2 in RBCs, LDH growth readout, 72 h; at 2 µM; stronger effect = higher value
[6] = human hepatoma cell viability loss – ATP luminescence, cytotoxicity control for P. falciparum antimalarial project, primary screen (AID 2303;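 active means inhibition above 50%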;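 further: 0% = DMSO wells and 100% = digitonin-killed cells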); settings: HepG2 viability, 24-48 h, at 10 µM, stronger effect = higher value
[7] = target: L-lactate dehydrogenase (Plasmodium falciparum (isolate CDC / Honduras)) (UniProt Q27743); assay: PfLDH activity inhibition – cell lysate, 3D7 strain, counter-screen for P. falciparum growth inhibition project (AID 2304);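 further: 0% = vehicle and 100% = reference inhibitor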; settings: P. falciparum 3D7 crude extract, LDH APAD/NBT absorbance; at 2 µM; stronger effect = higher value
Chain of L-lactate dehydrogenase (Plasmodium falciparum (isolate CDC / Honduras)) (Q27743 whole entry, looked up): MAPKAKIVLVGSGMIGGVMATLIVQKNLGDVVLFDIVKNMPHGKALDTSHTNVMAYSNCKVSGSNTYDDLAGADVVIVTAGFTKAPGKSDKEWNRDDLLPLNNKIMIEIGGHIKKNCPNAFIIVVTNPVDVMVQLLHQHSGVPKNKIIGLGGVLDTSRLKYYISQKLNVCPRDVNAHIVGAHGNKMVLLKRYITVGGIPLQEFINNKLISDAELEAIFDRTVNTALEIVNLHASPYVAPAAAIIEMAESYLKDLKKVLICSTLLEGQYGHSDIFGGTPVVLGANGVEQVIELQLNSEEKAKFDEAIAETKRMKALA

[8] = inhibition of 3D7 malaria parasite growth – strain 3D7 (AID 2306);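 further: 0% = DMSO wells and 100% = chloroquine plus artemisinin control wells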; settings: P. falciparum 3D7 erythrocytic growth, LDH absorbance, 72 h; at 2 µM; stronger effect = higher value
[9] = C. elegans survival during P. aeruginosa infection – whole organism (AID 651566);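 further: tested at 14 µM; sign flipped so higher z means a lower ratio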; settings: C. elegans killed by P. aeruginosa, survival ratio
[10] = pro-inflammatory signaling induction in mouse macrophages – cell-based, murine, luminescence (AID 652131); settings: murine macrophage pro-inflammatory reporter, stronger effect = higher value
[11] = target: Calcium-dependent protein kinase 1 (Plasmodium falciparum (isolate 3D7)) (UniProt P62344); assay: PfCDPK1 kinase inhibitors, biochemical, TCAMS library (AID 1159585; cut-off not given, nearly all actives have IC50 up to about 0.98 µM;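 further: inhibitors leave more ATP so luminescence rises with inhibition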); settings: recombinant PfCDPK1, Kinase-Glo ATP depletion luminescence
Chain of Calcium-dependent protein kinase 1 (Plasmodium falciparum (isolate 3D7)) (P62344 whole entry, looked up): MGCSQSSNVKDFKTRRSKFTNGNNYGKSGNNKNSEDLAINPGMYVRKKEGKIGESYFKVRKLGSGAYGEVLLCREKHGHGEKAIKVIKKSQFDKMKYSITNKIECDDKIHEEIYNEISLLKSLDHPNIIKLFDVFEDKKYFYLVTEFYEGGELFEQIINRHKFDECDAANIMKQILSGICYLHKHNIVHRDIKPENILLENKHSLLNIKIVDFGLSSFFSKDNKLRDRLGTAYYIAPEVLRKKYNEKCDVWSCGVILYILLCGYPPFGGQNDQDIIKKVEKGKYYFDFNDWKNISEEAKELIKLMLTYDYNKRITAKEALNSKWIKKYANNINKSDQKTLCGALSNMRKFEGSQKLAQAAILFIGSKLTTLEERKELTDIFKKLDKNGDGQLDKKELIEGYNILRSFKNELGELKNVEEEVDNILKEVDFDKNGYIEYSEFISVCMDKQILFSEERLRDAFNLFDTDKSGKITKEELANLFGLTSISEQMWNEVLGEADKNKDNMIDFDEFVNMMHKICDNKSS

[12] = target: Plasmodium falciparum protein kinase 6 (PK6, PF3D7_1337100) (UniProt Q8IDW1); assay: PfPK6 kinase inhibitors, biochemical, TCAMS library (AID 1159586); settings: recombinant PfPK6, Kinase-Glo ATP depletion luminescence
Chain of Plasmodium falciparum protein kinase 6 (PK6, PF3D7_1337100) (Q8IDW1 1-305): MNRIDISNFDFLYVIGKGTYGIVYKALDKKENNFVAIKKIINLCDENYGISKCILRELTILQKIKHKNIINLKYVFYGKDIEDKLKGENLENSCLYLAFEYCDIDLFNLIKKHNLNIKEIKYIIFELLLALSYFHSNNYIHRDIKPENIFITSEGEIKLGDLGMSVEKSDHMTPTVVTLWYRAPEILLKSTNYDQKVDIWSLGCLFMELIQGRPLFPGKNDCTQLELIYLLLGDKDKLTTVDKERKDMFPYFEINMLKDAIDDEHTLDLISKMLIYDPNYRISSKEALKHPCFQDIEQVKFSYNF

[13] = target: Protein kinase 7 (PK7), Plasmodium falciparum 3D7 (PF3D7_0213400) (UniProt Q7YTF7); assay: inhibition of Plasmodium PK7 catalytic activity – biochemical, TCAMS antimalarial set, Kinase-Glo luminescence (AID 1159587); settings: recombinant PfPK7, Kinase-Glo ATP depletion luminescence
Chain of Protein kinase 7 (PK7), Plasmodium falciparum 3D7 (PF3D7_0213400) (Q7YTF7 1-343): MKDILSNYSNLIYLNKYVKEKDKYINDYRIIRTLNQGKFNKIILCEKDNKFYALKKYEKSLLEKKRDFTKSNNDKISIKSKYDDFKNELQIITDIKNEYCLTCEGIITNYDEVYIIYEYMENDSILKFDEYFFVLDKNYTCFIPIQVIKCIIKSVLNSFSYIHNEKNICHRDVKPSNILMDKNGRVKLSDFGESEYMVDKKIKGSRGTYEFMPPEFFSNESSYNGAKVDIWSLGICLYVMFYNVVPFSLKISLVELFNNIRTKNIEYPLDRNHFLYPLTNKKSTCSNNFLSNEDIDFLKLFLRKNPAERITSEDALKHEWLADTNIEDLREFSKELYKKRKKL

[14] = target: Calcium-dependent protein kinase 4 (Plasmodium falciparum (isolate 3D7)) (UniProt Q8IBS5); assay: PfCDPK4 kinase inhibitors, biochemical, TCAMS library (AID 1159588; cut-off not given, nearly all actives have IC50 up to about 0.91 µM); settings: recombinant PfCDPK4, Kinase-Glo ATP depletion luminescence
Chain of Calcium-dependent protein kinase 4 (Plasmodium falciparum (isolate 3D7)) (Q8IBS5 whole entry, looked up): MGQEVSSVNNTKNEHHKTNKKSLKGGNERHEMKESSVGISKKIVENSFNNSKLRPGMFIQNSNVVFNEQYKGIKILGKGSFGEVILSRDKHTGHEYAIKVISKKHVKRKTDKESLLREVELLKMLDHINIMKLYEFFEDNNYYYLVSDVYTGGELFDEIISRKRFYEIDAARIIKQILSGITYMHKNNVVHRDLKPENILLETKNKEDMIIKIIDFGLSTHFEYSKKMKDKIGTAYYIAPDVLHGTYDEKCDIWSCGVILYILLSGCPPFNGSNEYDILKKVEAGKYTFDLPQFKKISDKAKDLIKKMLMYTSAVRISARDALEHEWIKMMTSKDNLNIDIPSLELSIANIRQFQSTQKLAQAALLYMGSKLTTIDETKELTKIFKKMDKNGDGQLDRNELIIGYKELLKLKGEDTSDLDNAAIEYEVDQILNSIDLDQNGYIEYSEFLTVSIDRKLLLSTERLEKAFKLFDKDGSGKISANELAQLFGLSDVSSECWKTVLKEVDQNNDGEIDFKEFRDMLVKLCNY

[15] = MELAS cybrid and Rieske KO viability enhancers – cell-based, MELAS cybrids, Rieske KO mouse fibroblasts, CellTiter-Glo, primary screen (AID 1508586;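 active means mean z-score across replicates of 1.96 or higher in either the MELAS or the Rieske mutant cell line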;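 further: z relative to plate mean and SD of compound and empty wells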); settings: low glucose

CCNC(=O)C1CCCN2C(=O)CCC(NC(=O)C(Cc3ccc(OP(=O)(O)O)cc3)NC(C)=O)C(=O)N12 (stereo not drawn)
liver cell % of control [1]: 95% | parasite % of control [1]: 44.7% (inactive) | percent of negative control (+Dex) [2]: 102% (inactive) | z-score [2]: 0.145 | EGFP object count [3]: 6 | EGFP/DsRed ratio [3]: 0.215 (inactive) | fraction signal [4]: -0.0005 (inactive)

COc1ccc(N2Cc3cnc(Nc4ccccc4)nc3N(C3CCC(O)C3)C2=O)cc1 (stereo not drawn)
liver cell % of control [1]: 114% | parasite % of control [1]: 234% (inactive) | percent of negative control (+Dex) [2]: 67% (active) | z-score [2]: -1.67 | EGFP object count [3]: 1.5 | EGFP/DsRed ratio [3]: 0.0589 (inactive) | fraction signal [4]: -0.007 (inactive)

Cn1cc(C2=C(c3cn(C)c4ncccc34)C(=O)NC2=O)c2ccccc21
liver cell % of control [1]: 95.3% | parasite % of control [1]: 38.8% (inactive) | percent of negative control (+Dex) [2]: 100% (inactive) | z-score [2]: -0.87 | EGFP object count [3]: 20 | EGFP/DsRed ratio [3]: 0.579 (inactive) | fraction signal [4]: -0.009 (inactive)

O=C1Nc2ccc(F)c3c(OCCO)cc(-c4ccc[nH]4)c1c23
liver cell % of control [1]: 83.9% | parasite % of control [1]: 52.1% (inactive) | percent of negative control (+Dex) [2]: 105% (inactive) | z-score [2]: 1.54 | EGFP object count [3]: 6 | EGFP/DsRed ratio [3]: 0.192 (inactive) | fraction signal [4]: -0.016 (inactive)

O=C1NC(=NCCc2cccc(F)c2)SC1=Cc1ccc2ncccc2c1
liver cell % of control [1]: 113% | parasite % of control [1]: 54% (inactive) | percent of negative control (+Dex) [2]: 85.5% (inactive) | z-score [2]: -0.65 | EGFP object count [3]: 5.5 | EGFP/DsRed ratio [3]: 0.176 (inactive) | fraction signal [4]: -0.018 (inactive)

CS(=O)(=O)CCNCc1ccc(-c2ccc3ncnc(Nc4ccc(OCc5ccccc5)c(Cl)c4)c3c2)o1
growth inhibition [5]: 76% (active) | inhibition [6]: 4% (inactive) | inhibition [7]: -7% (inactive) | growth inhibition [8]: 101% (active) | liver cell % of control [1]: 113% | parasite % of control [1]: 73.2% (inactive) | percent of negative control (+Dex) [2]: 73.5% (inactive) | z-score [2]: -1.31 | z-score [9]: -0.785 (inactive) | z-score [10]: 2.12 (inactive) | fraction signal [4]: -0.0085 (inactive) | outcome [11]: inactive | outcome [12]: inactive | outcome [13]: inactive | outcome [14]: inactive | z-score ([15]; MELAS cybrid survival, CellTiter-Glo 48 h, stronger effect = higher value): -0.588 (inactive) | z-score ([15]; Rieske KO mouse fibroblast survival, CellTiter-Glo 72 h): -0.304

COc1cc[nH]c1C=C1C(=O)Nc2ccc(F)c(C#CC3(O)CCOCC3)c21
liver cell % of control [1]: 128% | parasite % of control [1]: 1.61% (active) | percent of negative control (+Dex) [2]: 122% (inactive) | z-score [2]: -1.81 | EGFP object count [3]: 6 | EGFP/DsRed ratio [3]: 0.109 (inactive) | fraction signal [4]: -0.0095 (inactive)

Cn1c(=O)c(Oc2ccccc2F)cc2cnc(NC3CCOCC3)nc21
liver cell % of control [1]: 116% | parasite % of control [1]: 49.5% (inactive) | percent of negative control (+Dex) [2]: 107% (inactive) | z-score [2]: 0.09 | EGFP object count [3]: 7 | EGFP/DsRed ratio [3]: 0.313 (inactive) | fraction signal [4]: 0.001 (inactive)

CN(C)CC1CCn2c(c(C3=C(c4cn(C)c5ccccc45)C(=O)NC3=O)c3ccccc32)C1 (stereo not drawn)
liver cell % of control [1]: 80.7% and 77.1% | parasite % of control [1]: 27.7% (inactive) and 36.4% (inactive) | percent of negative control (+Dex) [2]: 97% (inactive) and 96.5% (inactive) | z-score [2]: -0.715 and -0.17 | EGFP object count [3]: 13.5 and 7.5 | EGFP/DsRed ratio [3]: 0.0249 (inactive) and 0.0159 (inactive) | fraction signal [4]: -0.0005 (inactive) and -0.0055 (inactive)
